# Laboratory results from PubChem BioAssay AID1259415 (National Center for Advancing Translational Sciences (NCATS), 2018).
# Several values for one entry are separate records, joined by “and”; a condition that tells them apart may be missing. Identical values can stand only once. The whole screen tested about 410,000 compounds, of which about 18,000 (4.4%) were called active. Roughly 7% stayed inconclusive and do not appear here. Rule as the data show it: active = activity change below about -60%; inconclusive = no clear call, values can overlap the other calls; inactive = above about -39%. Shown is part of a subset that was picked to be rich in actives. More than one record can exist for a structure, and the calls need not agree.
# Assay: qHTS Assay for inhibitors of the human cytomegalovirus (HCMV)
# Details: HFF cells, HCMV-luciferase reporter, 72 h; at 57.5 µM; stronger effect = lower value
# In short: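 Human foreskin fibroblasts infected with luciferase-reporter HCMV at MOI 1 PFU/cell, compounds at two doses. Luciferase measured 72 h post infection; normalized to buffer-only basal and Salinomycin (10uM) controls.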
# % is scaled to controls: 0 for no effect and ±100 for the full control effect.
row,Compound,"activity change, negative = inhibition"
1,CCOc1ccc(Nc2c(S(=O)(=O)c3ccccc3)cnc3ccccc23)cc1,-70% (active)
2,CC[n+]1c(C)n(-c2ccccc2)c2ccc(NC(C)=O)cc21,-79.8% (active)
3,Cn1ccc2cc(S(=O)(=O)N3CCCC(C(=O)NCc4ccccc4F)C3)ccc21 (stereo not given),-1.65% (inactive)
4,Cc1ccc(Cn2c(C)c3cnn(CC(=O)NCc4ccccc4)c(=O)c3c2C)cc1,-4.95% (inactive)
5,CCN(CC)C(=O)c1ccc(NC(=O)c2cc(-n3cnnc3)ccc2Cl)cc1,34.8% (inactive)
6,CC1=NN(C(=O)CCc2ccccc2O)C(O)(C(F)(F)F)C1 (stereo not given),-66% (active)
7,Cc1cc(C)cc(NS(=O)(=O)c2ccc(Oc3ncc(C(F)(F)F)cc3Cl)cc2)c1,-17.1% (inactive)
8,COCCCNC(=O)c1ccc(NC(=O)c2nsc3ccccc23)cc1,114% (inactive)
9,CCCS(=O)(=O)c1c(Nc2ccccc2C)sc(C(=O)c2ccccc2)c1N,16.8% (inactive)
10,COc1ccc(NC(=O)N2CCCn3nc(C)cc32)cc1OC,9.12% (inactive)
11,COc1ccccc1N(C)S(=O)(=O)c1ccc(Cl)c(C(=O)N2CCC(C(N)=O)CC2)c1,-15.9% (inactive)
12,CCCSc1nc(NCc2ccco2)c2c3c(sc2n1)COC(C)(CC)C3 (stereo not given),-2.99% (inactive)
13,O=C(O)c1ccc2c3c(cccc13)C(=O)N(OS(=O)(=O)c1ccccc1)C2=O,-101% (active)
14,O=C(Nc1cccc(Cl)c1)c1csnn1,-2.8% (inactive)
15,CN(Cc1ccccc1)S(=O)(=O)c1ccc(F)c(C(=O)Nc2cccc(Cl)c2Cl)c1,6.47% (inactive)
16,O=C(CC1Oc2ccc(Cl)cc2NC1=O)NCc1ccccc1 (stereo not given),-7.24% (inactive)
17,O=C(Nc1ccc(OC(F)(F)F)cc1)C1CCCN(S(=O)(=O)c2ccc(Br)s2)C1 (stereo not given),6.14% (inactive)
18,CCOc1ccc(CN2CCN(CCCc3ccccc3)C(CCO)C2)cc1 (stereo not given),37.5% (inactive)
19,Cn1nccc1C(=O)NC1CCCc2c1cnn2-c1ccc(F)cc1F (stereo not given),-81.5% (active)
20,Cc1nn(-c2ccccc2)c(C)c1NC(=O)COC(=O)Cc1ccccc1,-13% (inactive)

row,Compound,"activity change, negative = inhibition"
1,COC(=O)c1cc(NC(=O)CCc2c(C)nc3c4c(C)cc(C)nc4nn3c2C)cc(C(=O)OC)c1,8.7% (inactive)
2,O=C1CCN(CCCc2ccccc2)CCN1CCO,-6.21% (inactive)
3,O=C(Nc1ccccc1Cl)N1CCN(c2ccc3nncn3n2)CC1,-11.9% (inactive)
4,O=C(CSc1ccccc1)Nc1cccc(S(=O)(=O)N2CCCCC2)c1,-4.82% (inactive)
5,COc1ccc(CNC(=O)C(C)n2nc(C)c3c(C)n(-c4ccccc4)nc3c2=O)c(OC)c1 (stereo not given),-15.4% (inactive) and -69.2% (active)
6,CCOc1cc2[nH]c(=O)n(Cc3ccc(C(=O)NCCN(CC)CC)cc3)c(=O)c2cc1OCC,-5.64% (inactive)
7,Cc1ccc(Cl)cc1N1CCN(C(=O)C2CCC(CNS(=O)(=O)c3cccs3)CC2)CC1 (stereo not given),-25.7% (inactive)
8,NC(=O)c1ccc(NC(=O)COC(=O)C(Cc2ccccc2)NC(=O)c2ccccc2)cc1 (stereo not given),10.9% (inactive)
9,O=C(NC1CCC(O)CC1)c1ccc(S(=O)(=O)NCc2ccco2)cc1 (stereo not given),-14.7% (inactive)
10,CC1CCCCC1NC(=O)/C(C#N)=C/C=C/c1ccccc1[N+](=O)[O-] (stereo not given),-109% (active)
11,COc1cc2c(cc1OC)C(COc1ccc(F)cc1)N(C(=O)c1ccccc1F)CC2 (stereo not given),-11.8% (inactive)
12,CC(=O)c1ccc(NC(=O)CCNS(=O)(=O)c2cc(Br)cnc2N)cc1,31.8% (inactive)
13,COc1cccc(CNC(=O)Cn2ncn3c(cc4ccccc43)c2=O)c1,44.2% (inactive)
14,O=C(c1ccco1)n1nc(-c2ccc(Cl)cc2)nc1NCc1ccccc1,-5.57% (inactive)
15,O=C(NCc1cccnc1)c1ccc(CS(=O)(=O)c2ccc(Br)cc2)o1,-24.5% (inactive)
16,O=C(OCc1nnc(-c2ccccc2)o1)c1cc(=O)[nH]c2ccccc12,-98.7% (active)
17,COc1cccc(/C=N/Nc2ncc(C(F)(F)F)cc2Cl)c1O,-102% (active)
18,CCOC(=O)c1ccc(N2C(=O)c3[nH]nc(-c4ccccc4)c3C2c2ccc(C(C)C)cc2)cc1 (stereo not given),-27.7% (inactive)
19,CC1=C(c2ccc(F)cc2)S(=O)(=O)N=C1N1CCC(C(=O)NCCc2ccccc2C)CC1,-1.97% (inactive)
20,O=Cc1c(N2CCN(c3cccc(Cl)c3)CC2)nc2ccccn2c1=O,-31.6% (inactive)

row,Compound,"activity change, negative = inhibition"
1,O=C(Nc1ccc2c(c1)OCCO2)c1ccc(Cl)c(S(=O)(=O)N2CCCCC2)c1,-72.6% (active)
2,CCNS(=O)(=O)c1ccc(CCC(=O)N2CCN(c3ccc(OC)cc3)CC2)cc1,-33.4% (inactive)
3,CC(C)(O)C#Cc1ncc(C(F)(F)F)cc1Cl,-30.8% (inactive)
4,Cc1ccc(-c2noc(CNC(=O)c3ccoc3C)n2)cc1,-11.6% (inactive)
5,CCC[C@H]1[C@H](NCC2CCCCC2)CC[C@@]23CCCN2C(=O)CCC[C@@H]13,-6.34% (inactive)
6,CC1=C(C(N)=O)C(c2ccc3c(c2)OCO3)n2nc(-c3cccc(C)c3)nc2N1 (stereo not given),78% (inactive)
7,COc1ccccc1OCCC(=O)OCC(=O)NCc1ccccc1,14.2% (inactive)
8,COc1ccc(Br)cc1CNC(=O)c1cc(=O)[nH]c2ccc(S(=O)(=O)N3CCCC3)cc12,37.6% (inactive)
9,COCCNC(=O)c1cc(-c2cccc(Cl)c2)on1,-70.5% (active)
10,CCCCc1nn2c(=O)cc(COC(=O)c3cccc(NC(=O)COc4ccccc4)c3)nc2s1,31.4% (inactive)
11,Cc1ccc(NC(=O)COC(=O)CNC(=O)c2ccc(Cl)cc2Cl)cc1S(=O)(=O)N1CCOCC1,-100% (active)
12,CCOC(=O)c1c(NC(=O)/C=C/c2ccc(OC)cc2)sc2c1CCC(C)C2 (stereo not given),-22.4% (inactive)
13,COc1ccc(C)cc1NC(=O)CN1c2cccc3cccc(c23)S1(=O)=O,-63.9% (active)
14,Fc1ccc(-n2ncc3c(Nc4ccc(Oc5ccccc5)cc4)ncnc32)cc1,-35.2% (inactive)
15,Cc1ccc(Nc2nnc(-c3ccc(C)c(S(=O)(=O)N4CCCCC4)c3)c3ccccc23)cc1,-7.76% (inactive)
16,CC(C)(C)CC(C)(C)NCC(O)COCCOc1ccc(Br)cc1 (stereo not given),-100% (active)
17,CCOC(=O)c1c(NC(=O)C2CCN(S(=O)(=O)c3ccc(Cl)cc3)CC2)sc2c1CCCC2,-10.4% (inactive)
18,COc1ccc(-n2c(=O)c3ccccc3n(Cc3ccccc3Cl)c2=O)cc1,7.59% (inactive)
19,COc1ccc(C(=O)NCC(c2ccc(N(C)C)cc2)N2CCc3ccccc32)c(OC)c1 (stereo not given),-18.8% (inactive)
20,CCOC(=O)c1ccc(NC(=O)c2ncn(-c3ccccc3)n2)cc1,43.5% (inactive)
